# Structures can show the parent of a compound that is named as a salt. ± gives the standard deviation of the averaged measurements.
# Tested on: SW480
# Assay: cell viability (CellTiter-Glo) relative to plate median (fraction of plate median); higher = more viable cells
# Conditions: 10 µM; treatment time 24 h; reporter: 7TFP
# Summary of the method: (§1)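 Colorectal cancer cells expressing a stably transduced lentiviral TCF/Wnt firefly luciferase reporter were treated in 384-well plates with kinase inhibitor library compounds at a final 10 µM for 24 h. Firefly luciferase or CellTiterGlo luminescence was then read on parallel plates. Well signals were normalised to the plate median (webcellHTS2, additive, no log transformation) and averaged over two independent replicates.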
row,SMILES,cell viability
1,Cc1c(NC(=O)OC[C@@H]2COCCN2)cn2ncnc(Nc3ccc4c(cnn4Cc4cccc(F)c4)c3)c12,1.01 ± 0.092
2,CCCS(=O)(=O)Nc1ccc(F)c(C(=O)c2c[nH]c3ncc(-c4ccc(Cl)cc4)cc23)c1F [Vemurafenib (PLX4032)],0.878 ± 0.042
3,COc1ccc(-c2cc3c(C)nc(N)nc3n([C@H]3CC[C@H](OCCO)CC3)c2=O)cn1,1.1 ± 0.099

# Tested on: DLD1
# Assay: TCF/Wnt firefly luciferase reporter signal relative to plate median (fraction of plate median); higher = higher Wnt reporter signal
# Conditions: 10 µM; treatment time 24 h; reporter: 7TFP
# Summary of the method: as §1
row,SMILES,TCF/Wnt firefly luciferase reporter signal
1,OCCn1cc(-c2ccc3c(c2)CC/C3=N\O)c(-c2ccncc2)n1,1.5 ± 0.53
2,Cn1cc(-c2ccc3ncc(Cc4ccc5ncccc5c4)n3n2)cn1,0.931 ± 0.021
3,CNC(=O)c1cccc(-c2ccc3c(N4CCOC[C@@H]4C)nc(N4CCOC[C@@H]4C)nc3n2)c1,0.328 ± 0.086
4,CC(C)(C)Cn1c(N)nc2ccc(-c3[nH]c(C(C)(C)C)nc3-c3ccc(F)cc3)nc21,1.21 ± 0.05
5,C[C@]1(O)C[C@@H](c2nc(-c3ccc4ccc(-c5ccccc5)nc4c3)c3c(N)nccn32)C1 [Linsitinib (OSI-906)],1.11 ± 0.078
6,CCN(CC)CCNC(=O)c1c(C)[nH]c(/C=C2\C(=O)Nc3ccc(F)cc32)c1C [Sunitinib Malate (Sutent)],0.939 ± 0.051
7,COc1cc(Nc2ncc(F)c(Nc3ccc4c(n3)N(COP(=O)(O)O)C(=O)C(C)(C)O4)n2)cc(OC)c1OC,0.86 ± 0.098
8,Cc1cc(C(C)Nc2ccccc2)c2nc(N3CCOCC3)cc(=O)n2c1 (stereo not drawn),1.15 ± 0.11
9,Cn1cc(-c2ccc3nnc(Sc4ccc5ncccc5c4)n3n2)cn1,1.12 ± 0.16
10,N#Cc1c(O)c2c(-c3ccc(-c4ccccc4O)cc3)csc2[nH]c1=O,1.03 ± 0.014
11,C#Cc1cccc(Nc2ncnc3cc(OCCOC)c(OCCOC)cc23)c1 [Erlotinib HCl],0.888 ± 0.023
12,N#CC(=C(/N)Sc1ccccc1N)/C(C#N)=C(\N)Sc1ccccc1N,1.73 ± 0.11
13,Nc1cccc(-c2cc3c(Oc4cccc(O)c4)ncnc3[nH]2)c1,0.961 ± 0.098
14,CCOc1cc2ncc(C#N)c(Nc3ccc(F)c(Cl)c3)c2cc1NC(=O)/C=C/CN(C)C [Pelitinib (EKB-569)],0.837 ± 0.16
15,Cc1cc(Nc2cc(CN3CCOCC3)c3nc(C)c(Cc4ccc(Cl)cc4F)n3n2)n[nH]1,1.27 ± 0.028
16,"CC[C@H](CO)Nc1nc(NCc2ccccc2)c2ncn(C(C)C)c2n1 [Roscovitine (Seliciclib, CYC202)]",1.14 ± 0.35
17,CO[C@H]1C[C@@H]2CC[C@@H](C)[C@@](O)(O2)C(=O)C(=O)N2CCCC[C@H]2C(=O)O[C@H]([C@H](C)C[C@@H]2CC[C@@H](OP(C)(C)=O)[C@H](OC)C2)CC(=O)[C@H](C)/C=C(\C)[C@@H](O)[C@@H](OC)C(=O)[C@H](C)C[C@H](C)/C=C/C=C/C=C/1C [Deforolimus (Ridaforolimus)],0.844 ± 0.022
18,O=C1NC(=O)[C@@H](c2cn3c4c(cccc24)CCC3)[C@@H]1c1c[nH]c2ccccc12 [ARQ 197 (Tivantinib)],0.632 ± 0.25
19,COc1cccc2cc(-c3nc([C@H]4CC[C@H](C(=O)O)CC4)n4ncnc(N)c34)[nH]c12,0.442 ± 0.061
20,CO[C@H]1C[C@@H]2CC[C@@H](C)[C@@](O)(O2)C(=O)C(=O)N2CCCC[C@H]2C(=O)O[C@H]([C@H](C)C[C@@H]2CC[C@@H](OC(=O)C(C)(CO)CO)[C@H](OC)C2)CC(=O)[C@H](C)/C=C(\C)[C@@H](O)[C@@H](OC)C(=O)[C@H](C)C[C@H](C)/C=C/C=C/C=C/1C [Temsirolimus (Torisel)],1.08 ± 0.085

row,SMILES,TCF/Wnt firefly luciferase reporter signal
1,CC(C)(O)CC(=O)NCCn1ccc2ncnc(Nc3ccc(Oc4cccc(C(F)(F)F)c4)c(Cl)c3)c21,1.16 ± 0.15
2,CCCS(=O)(=O)Nc1ccc(F)c(C(=O)c2c[nH]c3ncc(Cl)cc23)c1F,0.775 ± 0.33
3,O=C(O)c1ccc2c(c1)nc(Nc1cccc(Cl)c1)c1ccncc12 [cx-4945 (Silmitasertib)],0.508 ± 0.15
4,COc1cc2c(Oc3ccc(NC(=O)C4(C(=O)Nc5ccc(F)cc5)CC4)cc3F)ccnc2cc1OCCCN1CCOCC1,0.794 ± 0.15
5,CN(C)CCOc1ccc(-c2nc(-c3ccncc3)c(-c3ccc4c(c3)CC/C4=N\O)[nH]2)cc1,1.3 ± 0.092
6,COc1cc2nccc(Oc3ccc(NC(=O)C4(C(=O)Nc5ccc(F)cc5)CC4)cc3)c2cc1OC [XL-184 free base (Cabozantinib)],1.14 ± 0.14
7,CN1CC[C@H](c2c(O)cc(O)c3c(=O)cc(-c4ccccc4Cl)oc23)[C@H](O)C1 [Flavopiridol hydrochloride],0.393 ± 0.14
8,S=C(NCc1ccc2c(c1)OCO2)N1CCN(c2ncnc3c2oc2ccccc23)CC1 [Amuvatinib (MP-470)],1.07 ± 0.092
9,Cn1cnc(N)c2ncnc1-2 [3-Methyladenine],1.17 ± 0.13
10,Clc1ccc(Nc2nnc(Cc3ccncc3)c3ccccc23)cc1 [Vatalanib dihydrochloride (PTK787)],0.852 ± 0.038
11,O=c1cc(-c2cccc3c2Sc2ccccc2S3)oc(N2CCOCC2)c1,1.42 ± 0.13
12,CN1CCN(CCOc2cc(OC3CCOCC3)c3c(Nc4c(Cl)ccc5c4OCO5)ncnc3c2)CC1 [Saracatinib (AZD0530)],0.824 ± 0.12
13,CNC(=O)Nc1ccc(-c2nc(N3CC4CCC(C3)O4)c3cnn(C4CCC5(CC4)OCCO5)c3n2)cc1,0.356 ± 0.076
14,CO[C@H]1C[C@@H]2CC[C@@H](C)[C@@](O)(O2)C(=O)C(=O)N2CCCC[C@H]2C(=O)O[C@H]([C@H](C)C[C@@H]2CC[C@@H](OCCO)[C@H](OC)C2)CC(=O)[C@H](C)/C=C(\C)[C@@H](O)[C@@H](OC)C(=O)[C@H](C)C[C@H](C)/C=C/C=C/C=C/1C [Everolimus (RAD001)],0.893 ± 0.091
15,N#C/C(=C\c1ccc(O)c(O)c1)C(=O)NCc1ccccc1,0.656 ± 0.15
16,Cc1cc(CN2CCN(c3c(Br)cnc4nc(-c5ccc(N6CCN(C)CC6)cc5)[nH]c34)CC2)no1,1.42 ± 0.15
17,COc1cc2ncnc(Nc3cccc(Cl)c3)c2cc1OC [AG-1478 (Tyrphostin AG-1478)],0.847 ± 0.03
18,Cc1c(NC(=O)OC[C@@H]2COCCN2)cn2ncnc(Nc3ccc4c(cnn4Cc4cccc(F)c4)c3)c12,1.27 ± 0.099
19,CCCS(=O)(=O)Nc1ccc(F)c(C(=O)c2c[nH]c3ncc(-c4ccc(Cl)cc4)cc23)c1F [Vemurafenib (PLX4032)],1.14 ± 0.028
20,COc1ccc(-c2cc3c(C)nc(N)nc3n([C@H]3CC[C@H](OCCO)CC3)c2=O)cn1,0.348 ± 0.096
